Assay [1] deals with human RAR-related Orphan Receptor gamma (RORg), RORC (gene 6097) (UniProt P51449). Briefly: ATG_RORg_TRANS: Attagene TRANS-FACTORIAL HepG2 Assay for human RAR-related Orphan Receptor gamma (RORg) (AID 2283011). The procedure, abridged:
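Reporter transcripts from a transfected RORg-GAL4 chimera in HepG2 cells were quantified 24 h after dosing by RT-PCR, 6-FAM labelling, HpaI digestion and capillary electrophoresis; increases over DMSO baseline were fitted.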

Assay [2] concerns the target Retinoic acid receptor RXR-alpha (Homo sapiens) (UniProt P19793). Briefly: ATG_RXRa_TRANS: Attagene TRANS-FACTORIAL HepG2 Assay for human Retinoid X Receptor alpha (RXRa) (AID 2283012). The procedure, abridged:
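Measures exogenous chimeric NR-GAL4 activity in transfected HepG2 liver cells after 24 h of dosing. Induced reporter mRNA was detected by RT-PCR with capillary electrophoresis, and gain of signal was analysed against DMSO.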

For assay [3], the target named is human Retinoid X Receptor beta (RXRb), RXRB (gene 6257) (UniProt P28702). Briefly: ATG_RXRb_TRANS: Attagene TRANS-FACTORIAL HepG2 Assay for human Retinoid X Receptor beta (RXRb) (AID 2283013). The procedure, abridged: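 Chimeric receptor-Gal4 activity was assessed in transiently transfected human HepG2 cells after 24 h exposure. Transcripts from GAL4-UAS reporters were quantified by fluorescent RT-PCR and capillary electrophoresis, with DMSO as negative control and baseline.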
Chain of human Retinoid X Receptor beta (RXRb), RXRB (gene 6257) (P28702 whole entry, looked up, the tested form may be a part): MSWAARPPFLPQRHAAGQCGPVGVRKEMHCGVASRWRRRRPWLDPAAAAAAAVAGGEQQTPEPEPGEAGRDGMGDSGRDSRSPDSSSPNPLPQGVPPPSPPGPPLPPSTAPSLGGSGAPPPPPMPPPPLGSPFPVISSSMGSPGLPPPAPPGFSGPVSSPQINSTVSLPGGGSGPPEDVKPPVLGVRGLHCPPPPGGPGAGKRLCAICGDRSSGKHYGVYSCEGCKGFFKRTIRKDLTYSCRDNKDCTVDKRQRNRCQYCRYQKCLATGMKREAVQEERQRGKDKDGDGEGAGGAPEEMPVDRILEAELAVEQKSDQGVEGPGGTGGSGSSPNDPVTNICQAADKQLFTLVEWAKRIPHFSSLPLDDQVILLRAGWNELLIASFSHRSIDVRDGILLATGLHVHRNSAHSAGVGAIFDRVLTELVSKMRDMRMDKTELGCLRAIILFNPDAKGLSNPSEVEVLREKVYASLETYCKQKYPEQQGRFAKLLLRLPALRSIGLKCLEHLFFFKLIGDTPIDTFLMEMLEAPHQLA

For assay [4], the target named is human Thyroid Receptor alpha (THRa1), THRA (gene 7067) (UniProt P10827). Briefly: ATG_THRa1_TRANS: Attagene TRANS-FACTORIAL HepG2 Assay for human Thyroid Receptor alpha (THRa1) (AID 2283014). The procedure, abridged: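 Transcripts from GAL4-UAS-driven reporters, measured after 24 h compound exposure by RT-PCR plus capillary electrophoresis of 6-FAM-labeled fragments, were fitted for gain of signal relative to DMSO. Cells: transiently transfected HepG2 expressing NR-Gal4 chimeras.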
Chain of human Thyroid Receptor alpha (THRa1), THRA (gene 7067) (P10827 whole entry, looked up, the tested form may be a part): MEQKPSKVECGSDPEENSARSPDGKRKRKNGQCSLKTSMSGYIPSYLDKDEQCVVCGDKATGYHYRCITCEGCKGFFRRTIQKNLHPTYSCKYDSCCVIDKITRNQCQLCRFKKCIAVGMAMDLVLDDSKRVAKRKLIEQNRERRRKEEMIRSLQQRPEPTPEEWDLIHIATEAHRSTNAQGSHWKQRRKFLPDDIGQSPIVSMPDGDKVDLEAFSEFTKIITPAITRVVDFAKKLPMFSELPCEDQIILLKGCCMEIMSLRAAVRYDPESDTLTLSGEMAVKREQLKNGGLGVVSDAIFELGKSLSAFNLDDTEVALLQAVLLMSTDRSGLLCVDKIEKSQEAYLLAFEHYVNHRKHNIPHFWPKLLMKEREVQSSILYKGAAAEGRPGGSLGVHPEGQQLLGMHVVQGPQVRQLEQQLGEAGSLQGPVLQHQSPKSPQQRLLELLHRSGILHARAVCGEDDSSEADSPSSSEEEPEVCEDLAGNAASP

Assay [5] has as its target human Vitamin D Receptor (VDR), VDR (gene 7421) (UniProt P11473). Put plainly: ATG_VDR_TRANS: Attagene TRANS-FACTORIAL HepG2 Assay for human Vitamin D Receptor (VDR) (AID 2283022). The procedure, abridged:
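Transactivation by an exogenous VDR-Gal4 chimera in transiently transfected HepG2 cells was measured as reporter transcript level 24 hours after chemical treatment. RT-PCR products were analysed by capillary electrophoresis and fitted in the positive direction relative to DMSO.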

Read-out in assay [6]: E-selectin (Homo sapiens) (UniProt P16581)
Put plainly: BSK_3C_Eselectin: BioMAP Diversity Plus: 3C Assay for Eselectin Biomarker Activity (AID 2283015; active = hit-call score of the fitted dose curve at least 0.9, where 1 is the maximum; inactive = score below 0.9;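 note: cell surface E-selectin protein quantified by ELISA 24 h after dosing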). Particulars: primary human endothelial cells (HUVEC); actives raise or lower the signal. In outline: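 E-selectin ELISA readout, fitted bidirectionally relative to DMSO, taken 24 h post-dosing in HUVEC cultures of the 3C system. Overt cytotoxicity tracked with sulforhodamine B staining of parallel wells.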

Read-out in assay [7]: Interleukin-1 alpha (IL1a), IL1A (gene 3552)
Put plainly: BSK_BE3C_IL1a: BioMAP Diversity Plus: BE3C Assay for Interleukin-1 alpha (IL1a) Biomarker Activity (AID 2283016; active = hit-call score of the fitted dose curve at least 0.9, where 1 is the maximum; inactive = score below 0.9). Particulars: primary human bronchial epithelial cells; actives raise or lower the signal. The procedure, abridged:
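Signal from IL-1a ELISA, taken 24 h after chemical dosing of human bronchial epithelial cells, is compared with DMSO as baseline using bidirectional curve fitting.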

Read-out in assay [8]: Monocyte Chemoattractant Protein-1 (MCP1), CCL2 (gene 6347)
Put plainly: BSK_3C_MCP1: BioMAP Diversity Plus: 3C Assay for Monocyte Chemoattractant Protein-1 (MCP1) Biomarker Activity (AID 2283017; active = hit-call score of the fitted dose curve at least 0.9, where 1 is the maximum; inactive = score below 0.9). The following applies: primary human endothelial cells (HUVEC); actives raise or lower the signal. In outline: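 MCP-1 was measured by ELISA 24 h after dosing in primary HUVEC 3C cultures and fitted in both directions relative to DMSO; cytotoxicity was checked by SRB total-protein staining in parallel wells.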

Read-out in assay [9]: Monocyte Chemoattractant Protein-1 (MCP1), CCL2 (gene 6347)
Put plainly: BSK_4H_MCP1: BioMAP Diversity Plus: 4H Assay for Monocyte Chemoattractant Protein-1 (MCP1) Biomarker Activity (AID 2283018; active = hit-call score of the fitted dose curve at least 0.9, where 1 is the maximum; inactive = score below 0.9). Particulars: primary human endothelial cells (HUVEC); actives raise or lower the signal. In outline:
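Endothelial cells from umbilical vein were treated with test chemical, then after 24 h MCP-1 levels were quantified by ELISA; endpoint values came from bidirectional fitting with DMSO as baseline of activity.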

Read-out in assay [10]: Interleukin-8 (IL8), CXCL8 (gene 3576)
Briefly: BSK_3C_IL8: BioMAP Diversity Plus: 3C Assay for Interleukin-8 (IL8) Biomarker Activity (AID 2283020; active = hit-call score of the fitted dose curve at least 0.9, where 1 is the maximum; inactive = score below 0.9). The following applies: primary human endothelial cells (HUVEC); actives raise or lower the signal. In outline: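 Endothelial primary cells of human umbilical vein origin are dosed with chemical; after 24 h the IL-8 biomarker is measured by ELISA, and concentration–response is fitted in both directions versus DMSO.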

Read-out in assay [11]: Monokine induced gamma interferon (MIG), CXCL9 (gene 4283)
Put plainly: BSK_3C_MIG: BioMAP Diversity Plus: 3C Assay for Monokine induced gamma interferon (MIG) Biomarker Activity (AID 2283021; active = hit-call score of the fitted dose curve at least 0.9, where 1 is the maximum; inactive = score below 0.9). Particulars: primary human endothelial cells (HUVEC); actives raise or lower the signal. The procedure, abridged: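 Endothelial primary cells (human umbilical vein) are dosed with test chemical in the 3C system. MIG levels are measured by ELISA at 24 h and fitted in both directions relative to DMSO.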

Assay [12] can be described thus: BSK_3C_SRB: Viability Assessment in the BioMAP Diversity Plus: 3C Assay (AID 2283023; active = hit-call score of the fitted dose curve at least 0.9, where 1 is the maximum; inactive = score below 0.9;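 note: fitted both ways against DMSO so a hit may be signal rise or drop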). Particulars: primary human endothelial cells (HUVEC). In outline:
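Cytotoxicity readout in parallel HUVEC 3C cultures: after 24 h compound exposure, cells fixed with 10% TCA, stained with 0.1% SRB and read at 560 nm. Gain or loss relative to DMSO fitted.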

Read-out in assay [13]: Matrix Metallopeptidase 1 (MMP1), MMP1 (gene 4312)
Briefly: BSK_BE3C_MMP1: BioMAP Diversity Plus: BE3C Assay for Matrix Metallopeptidase 1 (MMP1) Biomarker Activity (AID 2283024; active = hit-call score of the fitted dose curve at least 0.9, where 1 is the maximum; inactive = score below 0.9). Particulars: primary human bronchial epithelial cells; actives raise or lower the signal. The procedure, abridged: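 MMP1 signal, measured by ELISA after a 24 h chemical exposure of human primary bronchial epithelial cells, is analysed with bidirectional fitting using DMSO as negative control.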

Assay [14] is described as follows: BSK_4H_SRB: Viability Assessment in the BioMAP Diversity Plus: 4H Assay (AID 2283027; active = hit-call score of the fitted dose curve at least 0.9, where 1 is the maximum; inactive = score below 0.9;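 note: cells exposed to compound for 24 h before staining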;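 for AC50: curves fitted both ways versus DMSO so AC50 may be loss or gain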). Particulars: primary human endothelial cells (HUVEC). The procedure, abridged: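 Cytotoxicity read-out in primary human endothelial cells: after 24 h compound exposure, cells were TCA-fixed (10%), stained with 0.1% SRB and absorbance taken at 560 nm. Values fitted in both directions relative to DMSO.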

The nature of assay [15]: BSK_BE3C_SRB: Viability Assessment in the BioMAP Diversity Plus: BE3C Assay (AID 2283028; active = hit-call score of the fitted dose curve at least 0.9, where 1 is the maximum; inactive = score below 0.9). The following applies: primary human bronchial epithelial cells. In outline: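 Cytotoxicity read-out: SRB (0.1%) staining of TCA-fixed (10%) human lung bronchial epithelial cells, absorbance 560 nm, 24 h post-dosing. Curves fitted both directions relative to DMSO.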
Read-out in assay [16]: Thrombomodulin, THBD (gene 7056)
Put plainly: BSK_3C_Thrombomodulin: BioMAP Diversity Plus: 3C Assay for Thrombomodulin Biomarker Activity (AID 2283029; active = hit-call score of the fitted dose curve at least 0.9, where 1 is the maximum; inactive = score below 0.9). Particulars: primary human endothelial cells (HUVEC); actives raise or lower the signal. In outline:
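Endothelial cells from umbilical vein are dosed with test chemical and incubated 24 h. Thrombomodulin is then quantified by ELISA, with DMSO serving as negative control and activity baseline.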

Read-out in assay [17]: Urokinase-type plasminogen activator receptor (uPAR), PLAUR (gene 5329)
Briefly: BSK_4H_uPAR: BioMAP Diversity Plus: 4H Assay for Urokinase-type plasminogen activator receptor (uPAR) Biomarker Activity (AID 2283030; active = hit-call score of the fitted dose curve at least 0.9, where 1 is the maximum; inactive = score below 0.9). Particulars: primary human endothelial cells (HUVEC); actives raise or lower the signal. In outline: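 uPAR level read by ELISA on HUVEC cultures (BioMAP 4H) 24 h post-dosing, analyzed for gain or loss relative to DMSO. Parallel SRB staining assessed overt cytotoxicity.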

Assay [18] is described as follows: BSK_3C_Vis: BioMAP Diversity Plus: 3C Assay for Morphology Visualization (AID 2283025; active = hit-call score of the fitted dose curve at least 0.9, where 1 is the maximum; inactive = score below 0.9;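 note: fitted both ways so gain or loss versus DMSO counts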). Particulars: primary human endothelial cells (HUVEC). In outline: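 Morphology read by light microscopy serves as a background control for the multiplexed 3C assay in human umbilical vein endothelial cells, taken 24 h after dosing, with DMSO as the negative control and bidirectional curve fitting.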

Read-out in assay [19]: Pselectin, SELP (gene 6403)
Put plainly: BSK_4H_Pselectin: BioMAP Diversity Plus: 4H Assay for Pselectin Biomarker Activity (AID 2283026; active = hit-call score of the fitted dose curve at least 0.9, where 1 is the maximum; inactive = score below 0.9). The following applies: primary human endothelial cells (HUVEC); actives raise or lower the signal. The procedure, abridged: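 Endothelial primary cells (human umbilical vein) are dosed, incubated 24 h, and assayed for surface P-selectin by ELISA; responses in either direction are fitted relative to the DMSO negative control.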

Records with an inconclusive call do not appear. Where a structure was tested more than once in an assay, its records may differ in their call. Active and inactive are the calls of the source. Rule for the calls, unless noted: active = hit-call score of the fitted dose curve at least 0.9, where 1 is the maximum; inconclusive = response in the unintended direction; inactive = score below 0.9.

Here are results for 15 compounds from PubChem BioAssay (EPA / NIEHS).

Chain of Retinoic acid receptor RXR-alpha (Homo sapiens) (P19793 whole entry, looked up, the tested form may be a part): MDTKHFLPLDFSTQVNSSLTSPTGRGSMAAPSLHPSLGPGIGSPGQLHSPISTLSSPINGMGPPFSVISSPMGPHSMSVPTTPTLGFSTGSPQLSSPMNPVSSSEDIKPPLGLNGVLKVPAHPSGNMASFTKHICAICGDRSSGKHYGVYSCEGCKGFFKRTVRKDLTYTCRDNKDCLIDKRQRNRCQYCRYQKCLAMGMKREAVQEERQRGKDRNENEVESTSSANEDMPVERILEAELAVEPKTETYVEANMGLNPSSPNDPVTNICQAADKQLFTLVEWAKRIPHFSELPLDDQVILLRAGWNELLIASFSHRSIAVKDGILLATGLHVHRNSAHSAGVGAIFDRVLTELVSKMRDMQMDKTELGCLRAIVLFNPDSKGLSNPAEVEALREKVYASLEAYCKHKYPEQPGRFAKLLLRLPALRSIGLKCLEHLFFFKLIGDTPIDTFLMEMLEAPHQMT
Chain of human Vitamin D Receptor (VDR), VDR (gene 7421) (P11473 whole entry, looked up, the tested form may be a part): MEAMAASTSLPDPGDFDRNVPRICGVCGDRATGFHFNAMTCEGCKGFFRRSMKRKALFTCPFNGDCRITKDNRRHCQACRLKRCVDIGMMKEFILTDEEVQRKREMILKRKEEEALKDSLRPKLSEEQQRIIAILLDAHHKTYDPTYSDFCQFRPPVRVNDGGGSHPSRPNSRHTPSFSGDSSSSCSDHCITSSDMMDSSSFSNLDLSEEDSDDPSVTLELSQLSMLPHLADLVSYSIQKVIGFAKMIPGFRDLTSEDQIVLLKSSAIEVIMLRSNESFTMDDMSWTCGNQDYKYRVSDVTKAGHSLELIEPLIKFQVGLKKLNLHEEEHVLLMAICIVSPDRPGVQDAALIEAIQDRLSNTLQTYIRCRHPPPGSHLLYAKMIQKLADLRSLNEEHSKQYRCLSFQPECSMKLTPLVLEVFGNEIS
Chain of E-selectin (Homo sapiens) (P16581 whole entry, looked up): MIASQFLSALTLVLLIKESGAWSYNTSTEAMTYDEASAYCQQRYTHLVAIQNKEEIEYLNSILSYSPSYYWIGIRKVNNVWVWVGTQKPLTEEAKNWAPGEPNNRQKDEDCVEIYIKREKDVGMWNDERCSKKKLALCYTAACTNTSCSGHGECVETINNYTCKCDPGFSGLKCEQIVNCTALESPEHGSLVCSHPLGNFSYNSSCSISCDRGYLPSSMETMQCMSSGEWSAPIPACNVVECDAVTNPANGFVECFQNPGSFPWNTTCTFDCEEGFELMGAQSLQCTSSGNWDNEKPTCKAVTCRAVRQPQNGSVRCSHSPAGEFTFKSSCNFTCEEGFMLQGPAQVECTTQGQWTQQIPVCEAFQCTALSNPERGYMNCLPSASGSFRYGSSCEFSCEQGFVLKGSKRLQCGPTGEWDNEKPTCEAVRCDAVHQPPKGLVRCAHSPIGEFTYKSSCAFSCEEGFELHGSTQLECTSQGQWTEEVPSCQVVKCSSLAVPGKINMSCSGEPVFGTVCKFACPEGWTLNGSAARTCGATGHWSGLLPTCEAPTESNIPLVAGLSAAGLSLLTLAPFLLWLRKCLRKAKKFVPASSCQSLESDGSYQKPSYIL
Chain of human RAR-related Orphan Receptor gamma (RORg), RORC (gene 6097) (P51449 whole entry, looked up, the tested form may be a part): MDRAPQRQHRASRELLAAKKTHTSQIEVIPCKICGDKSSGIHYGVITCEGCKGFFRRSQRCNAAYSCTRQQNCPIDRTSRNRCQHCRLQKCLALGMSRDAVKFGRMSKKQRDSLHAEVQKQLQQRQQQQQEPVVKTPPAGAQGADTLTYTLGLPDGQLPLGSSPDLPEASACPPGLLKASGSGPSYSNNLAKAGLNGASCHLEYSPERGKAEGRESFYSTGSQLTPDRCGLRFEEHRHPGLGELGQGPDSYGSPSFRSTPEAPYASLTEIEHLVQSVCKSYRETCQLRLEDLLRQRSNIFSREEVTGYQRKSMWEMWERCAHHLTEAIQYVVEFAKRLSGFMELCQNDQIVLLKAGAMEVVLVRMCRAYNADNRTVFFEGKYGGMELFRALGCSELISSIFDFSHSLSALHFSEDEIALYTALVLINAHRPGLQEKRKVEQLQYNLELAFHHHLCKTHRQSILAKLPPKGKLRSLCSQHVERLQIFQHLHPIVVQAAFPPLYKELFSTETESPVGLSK

Take `C=CC(=O)OCCC(F)(F)C(F)(F)C(F)(F)C(F)(F)C(F)(F)C(F)(F)F`: the compound was classed as inactive in [1], in assay [2], in assay [3] and in assay [4].

For `CCCCN(C)C`, the compound was classed as inactive in assay [1], in [2] and in assay [3].

`FC(F)=C(F)C(F)(F)C(F)(F)C(F)(F)C(F)F`: the compound was called inactive in [1] and in assay [2].

Turning to `Oc1cccc2c(O)cccc12`, the compound was called inactive in [1], in [2], in assay [3], in [4] and in assay [5].

Regarding `Brc1cc(Br)c(Oc2c(Br)cc(Br)c(Br)c2Br)cc1Br`, the compound was called inactive in assay [1], in [2] and in assay [5].

In general, AC50 refers to the midpoint of the concentration-response curve, whichever way the signal moves. Take `O=P(O)(O)CCC(F)(F)C(F)(F)C(F)(F)C(F)(F)C(F)(F)C(F)(F)C(F)(F)C(F)(F)F`: the compound was classed as inactive in [1], in [2], in assay [4], in [6], in assay [7] and in assay [8]. The outcome in [9], in assay [10], in [11], in assay [12], in assay [13] and in assay [14] was inactive. The result in assay [15], in assay [16] and in assay [17] was inactive. Further, the AC50 is 47 µM (active) in assay [12], 11.5 µM (active) in assay [13] and 42.7 µM (active) in assay [14].

`CC(=O)Nc1ccc(O)cc1`: the compound was called inactive in assay [1], in [2], in assay [4], in [6], in assay [7] and in assay [8]. Also, the outcome in assay [9], in assay [10], in assay [12], in assay [13], in assay [18] and in assay [19] was inactive. Besides, the outcome in assay [14], in assay [15], in [16] and in assay [17] was inactive.

As to `FC(F)(F)C1(F)C(F)(F)C(F)(F)C(F)(F)C1(F)F`, the call in assay [1], in [2], in [4] and in assay [5] was inactive.

As for `CCCCCCCCC(C)=O`, the compound was called inactive in assay [1] and in assay [2].

Take `CCCC=O`: the call in assay [1] and in [2] was inactive.

For `NS(=O)(=O)O`, the outcome in assay [1], in assay [2] and in assay [4] was inactive.

As for `O=C(OC(=O)C(F)(F)C(F)(F)F)C(F)(F)C(F)(F)F`, the outcome in assay [1], in assay [2], in assay [4] and in assay [5] was inactive.

In the case of `CC(=O)CC(C)C`, the compound was classed as inactive in assay [1], in assay [2], in assay [3], in assay [4] and in assay [5].

Take `CCC(C)c1nccnc1OC` (stereo not given): the result in assay [1], in assay [2] and in assay [5] was inactive.

With `CC1=NN(c2ccccc2)C(=O)C1`, the compound was classed as inactive in [1], in [2], in [3], in assay [4], in assay [6] and in [7]. Further, the outcome in assay [8], in assay [9], in assay [10], in [12], in [13] and in [18] was inactive. Also, the outcome in assay [14], in [15], in [16] and in [17] was inactive.
